Test results as given in the supplement of paper PMC8253809.
“And” between values parts separate entries of the source, which are not always exact repeats. Identical values can stand only once.

Legend:
Assay in all cases: growth inhibition (% activity, log2 RLU normalised to DMSO / staurosporine); higher = more growth inhibition
Details in all cases: 33 µM
[1] = system: DIPGX29 (H3.3 K27M diffuse intrinsic pontine glioma line)
Summary of the method: (§1)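 Cells (pHGG lines and H9-derived neural stem cells) were plated on Geltrex-coated 384-well plates and exposed to approved drugs at a single final concentration of about 33 μM, in triplicate, for 7 days at 37 °C, 5% CO2. Log2-transformed CellTiter-Glo luminescence was normalised per plate to % activity between solvent and positive control wells, and the growth-inhibition value is the median over replicates.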

[2] = system: DIPGX37 (H3.3 K27M diffuse intrinsic pontine glioma line)
Summary of the method: as §1

[3] = system: DIPGX7 (H3.3 K27M diffuse intrinsic pontine glioma line)
Summary of the method: as §1

[4] = system: DIPGX9 (diffuse intrinsic pontine glioma line)
Summary of the method: as §1

[5] = system: HGGX39 (paediatric high-grade glioma line)
Summary of the method: as §1

[6] = system: HGGX6 (H3.3 G34R paediatric high-grade glioma line)
Summary of the method: as §1

[7] = system: HNSC
Summary of the method: as §1

[8] = system: SUDIPGIV (diffuse intrinsic pontine glioma line)
Summary of the method: as §1

[9] = system: SUDIPGVI (diffuse intrinsic pontine glioma line)
Summary of the method: as §1

[10] = system: SUDIPGXIII (diffuse intrinsic pontine glioma line)
Summary of the method: as §1

| Compound | growth inhibition [1] | growth inhibition [2] | growth inhibition [3] | growth inhibition [4] | growth inhibition [5] | growth inhibition [6] | growth inhibition [7] | growth inhibition [8] | growth inhibition [9] | growth inhibition [10] |
| --- | --- | --- | --- | --- | --- | --- | --- | --- | --- | --- |
| CN1CCC[C@@H]1CCO[C@](C)(c1ccccc1)c1ccc(Cl)cc1 | 5.74% | 3.39% | 5.71% | 2.23% | 6.24% | 5.32% | 4.55% | 0.591% | 2.52% | 1.69% |
| COc1cc(Cc2cnc(N)nc2N)cc(OC)c1OC | 1.94% | 3.36% | 1.59% | 1.97% | 3.59% | 2.4% | 0.59% | 2.24% | 2.5% | -1.4% |
| Cc1c(-c2ccccc2)oc2c(C(=O)OCCN3CCCCC3)cccc2c1=O | -0.48% | -1.55% | 0.152% | -0.867% | 0.0272% | 0.269% | -2.8% | -0.209% | -3.08% | -2.91% |
| CN1C(C(=O)Nc2ccccn2)=C(O)c2sc(Cl)cc2S1(=O)=O | -1.88% | -0.653% | -2.4% | 0.761% | -1.26% | -0.605% | -1.13% | -7.21% | -0.634% | 2.15% |
| COc1cccc2c1C(=O)c1c(O)c3c(c(O)c1C2=O)C[C@@](O)(C(C)=O)C[C@@H]3O[C@H]1C[C@H](N)[C@H](O)[C@H](C)O1 | 55.5% | 56.5% | 54.9% | 43.6% | 53% | 56.3% | 62.2% | 57.2% | 46.8% | 66.3% |
| Cc1c(Cl)cccc1Nc1ccccc1C(=O)O | 1.71% | 2.72% | 2.88% | 2.29% | 4.47% | 2.44% | 4.89% | -2.4% | 2.85% | 0.296% |
| CC(=O)Nc1ccccc1 | -2.81% | -0.334% | -1.79% | -2.39% | -2.41% | -0.159% | -3.95% | -0.657% | -5.47% | 0.153% |
| CC1(C)O[C@@H]2C[C@H]3[C@@H]4CCC5=CC(=O)C=C[C@]5(C)[C@H]4[C@@H](O)C[C@]3(C)[C@]2(C(=O)CO)O1 | 0.656% | 2.84% | -0.564% | 3% | 2.23% | 1.78% | -4.33% | 0.0175% | -0.194% | 2.31% |
| CO/N=C(\C(=O)N[C@@H]1C(=O)N2C(C(=O)O)=C(Cn3ccc(=N)n3CCO)CS[C@H]12)c1csc(N)n1 | -0.673% | 1.46% | 0.0521% | 0.497% | -0.232% | 0.395% | -1.19% | -0.702% | 0.0229% | 1.31% |
| COc1ccc(CC(C)NCC(O)c2ccc(O)c(NC=O)c2)cc1 (stereo not given) | -0.234% | -0.809% | 0.814% | 0.302% | 3.66% | 0.0101% | 6.49% | 0.93% | 1.33% | -1.79% |
| O=C1OC(CN2CCOCC2)CN1/N=C/c1ccc([N+](=O)[O-])o1 (stereo not given) | -1.53% | 1.22% | -0.714% | -0.52% | -0.169% | 0.852% | -1.5% | -2.29% | -0.066% | -18.3% |
| CCc1ccc(CCOc2ccc(CC3SC(=O)NC3=O)cc2)nc1 (stereo not given) | -2.15% and 0.83% | -2.01% and 4.22% | -1.47% and 2.56% | -0.422% and 2.5% | -0.303% and 4.55% | 0.514% and 3.43% | -3.49% and 4.18% | -1.64% and 1.36% | -1.48% and 2.8% | -2.58% and 1.07% |
| CCOC(=O)C1=C[C@@H](OC(CC)CC)[C@H](NC(C)=O)[C@@H](N)C1 | -0.948% | 0.933% | -0.6% | -0.724% | -0.188% | 0.263% | 0.516% | 1.15% | 0.0268% | -0.397% |
| Nc1nc(CC(=O)Nc2ccc(CCNC[C@H](O)c3ccccc3)cc2)cs1 | 0.527% | 0.899% | -0.176% | 0.63% | 1.04% | -0.0848% | -1.35% | -0.627% | 0.0605% | 0.226% |
| CCc1c(Cl)c(O)c(Cl)c(O)c1C(=O)O[C@H]1[C@H](O)[C@H](OC)[C@H](OC/C2=C\C=C\C[C@H](O)/C(C)=C/[C@H](CC)[C@@H](O[C@@H]3OC(C)(C)[C@@H](OC(=O)C(C)C)[C@H](O)[C@@H]3O)/C(C)=C/C(C)=C/C[C@@H]([C@@H](C)O)OC2=O)O[C@@H]1C | 0.669% | 2.16% | 0.835% | -0.411% | 9.09% | 0.0636% | 11.6% | 3.19% | 2.46% | 0.498% |
| O=S(=O)(O)NC1CCCCC1 | 0.811% | 0.93% | 1.03% | 0.594% | 2.81% | 1.56% | 0.385% | 0.0436% | 0.0298% | -1.99% |
| COc1ccccc1OCC(O)CN1CCN(CC(=O)Nc2c(C)cccc2C)CC1 (stereo not given) | -3.85% and 2.95% | -0.299% and 2.63% | -1.1% and 4.84% | -2.23% and 2.88% | -2.5% and 3.07% | -1.8% and 1.36% | -2.11% and 14% | -2.68% and 2.7% | -1.9% and -0.296% | -2.34% and -1.26% |
| CCOC(=O)c1ccc(C#Cc2ccc3c(c2)C(C)(C)CCS3)nc1 | 3.83% | -0.285% | 6.1% | 9.38% | 8.54% | 6.5% | 6.59% | 8.53% | 4.1% | 1.82% |
| Nc1ccc(S(=O)(=O)Nc2ccccn2)cc1 | 0.131% | -0.785% | -0.925% | -0.171% | 0.333% | 0.609% | 0.764% | -1.02% | 1.15% | -1.65% |

| Compound | growth inhibition [1] | growth inhibition [2] | growth inhibition [3] | growth inhibition [4] | growth inhibition [5] | growth inhibition [6] | growth inhibition [7] | growth inhibition [8] | growth inhibition [9] | growth inhibition [10] |
| --- | --- | --- | --- | --- | --- | --- | --- | --- | --- | --- |
| Cc1cccc(C)c1OCC(=O)N[C@@H](Cc1ccccc1)[C@@H](O)C[C@H](Cc1ccccc1)NC(=O)[C@H](C(C)C)N1CCCNC1=O | -0.115% | 1.21% | -0.846% | 1.07% | -0.0767% | 1.3% | 0.148% | -2.8% | -1.16% | -0.606% |
| Nc1nccs1 | -0.162% | 1.62% | -0.134% | 1.18% | -0.0642% | -1.25% | 5.02% | 0.246% | 1.08% | 0.0518% |
| C[C@@](Cc1ccc(O)c(O)c1)(NN)C(=O)O | -0.229% | 0.519% | -0.935% | 2.31% | -0.733% | 0.427% | -1.19% | 0.65% | 2.9% | 1.25% |
| C[C@@H]1CCN(C(=O)CC#N)C[C@@H]1N(C)c1ncnc2[nH]ccc12 | 0.671% | -1.72% | 0.986% | -0.0672% | 1.55% | -3.29% | 19.9% | -0.0962% | -2.08% | 1.44% |
| Cc1cc2c(s1)Nc1ccccc1N=C2N1CCN(C)CC1 | 1.66% | 3.63% | 1.48% | 2.04% | 4.5% | 0.504% | 3.31% | 3.12% | 3.75% | -0.29% |
| CCOC(=O)c1c(C)n(C)c2ccc(O)cc12 | 0.475% | 0.373% | 0.137% | -1.16% | 1.77% | 1.27% | -0.219% | 0.902% | -0.0936% | -1.54% |
| Cc1oncc1C(=O)Nc1ccc(C(F)(F)F)cc1 | 12% | 9.13% | 10.1% | 22.6% | 24.2% | 9.78% | 55.7% | 28.2% | 1.33% | 2.78% |
| CN1CC(=O)N2[C@H](c3ccc4c(c3)OCO4)c3[nH]c4ccccc4c3C[C@@H]2C1=O | -0.154% | 2.3% | 0.64% | 0.257% | 2.46% | 0.71% | -0.244% | 0.899% | -1.44% | 2.73% |
| CCCc1cc(C(N)=S)ccn1 | -2.06% | -0.994% | -2.65% | -1.15% | -0.973% | 0.551% | -2.9% | -2.46% | -0.254% | 0.671% |
| O=C(O)COCCN1CCN(C(c2ccccc2)c2ccc(Cl)cc2)CC1 (stereo not given) | 1.96% | 2.21% | 3.97% | 2.72% | 4.64% | 3.15% | 3.36% | -0.252% | 2.48% | 0.283% |
| CO[C@H]1/C=C/O[C@@]2(C)Oc3c(C)c(O)c4c(O)c(c(/C=N/N5CCN(C)CC5)c(O)c4c3C2=O)NC(=O)/C(C)=C\C=C\[C@H](C)[C@H](O)[C@@H](C)[C@@H](O)[C@@H](C)[C@H](OC(C)=O)[C@@H]1C | -0.241% | -0.311% | -0.321% | -1.43% | 0.825% | 3.31% | -3.9% | -0.0069% | -1.69% | 1.7% |
| CCC(=O)O[C@]1(C(=O)CCl)[C@@H](C)C[C@H]2[C@@H]3CCC4=CC(=O)C=C[C@]4(C)[C@@]3(F)[C@@H](O)C[C@@]21C | 2.76% | 3.09% | 1.96% | 5.92% | 8.62% | 1.59% | 10.2% | 6.72% | 2.14% | 2.24% |
| Cn1nnc2c(C(N)=O)ncn2c1=O | -1.97% | 0.303% | -1.33% | -1.07% | -1.58% | -0.426% | 9.79% | -4.09% | 0.031% | -1.62% |
| C[C@H]1C[C@H]2[C@@H]3CCC4=CC(=O)C=C[C@]4(C)[C@H]3C(=O)C[C@]2(C)[C@@]1(O)C(=O)CO | -1.49% | -0.985% | 2.72% | -1.67% | -0.401% | -2.95% | -1.41% | 0.457% | -9.81% | 0.862% |
| CCC(=O)O[C@]1(C(=O)SCF)[C@H](C)C[C@H]2[C@@H]3C[C@H](F)C4=CC(=O)C=C[C@]4(C)[C@@]3(F)[C@@H](O)C[C@@]21C | 0.571% | 2.49% | -1.29% | 2.53% | 0.688% | -0.734% | 2.55% | -3.9% | -0.462% | 1.22% |
| CCCC(CCC)C(=O)O | -0.377% and 2.62% | 2.62% and 1.47% | 0.168% and 0.662% | -1.7% and -0.864% | 1.15% and -1.14% | -4.05% and -2.44% | 2.37% and 0.244% | 1.52% and 0.0625% | 0.818% and -1.61% | 0.746% and 0.431% |
| COc1cc2c(cc1OC)C(=O)C(CC1CCN(Cc3ccccc3)CC1)C2 (stereo not given) | 4.4% | -6.1% | 3.13% | -1.15% | -1.59% | 0.576% | 9.45% | -1.23% | -7.35% | -4.73% |
| CC(=O)NS(=O)(=O)c1ccc(NC(=O)c2ccccc2C(=O)O)cc1 | -1.87% | -0.137% | -3.14% | -1.16% | -2.19% | -0.75% | -2.78% | -2.4% | -1.59% | -0.151% |
| Cc1onc(-c2ccccc2Cl)c1C(=O)N[C@@H]1C(=O)N2[C@@H]1SC(C)(C)[C@@H]2C(=O)O | -0.728% | -0.729% | -0.308% | -1.05% | -0.725% | 1.07% | -1.87% | -0.916% | -0.387% | -9.34% |
